Experimental data reported in PubChem BioAssay (Tox21).
Activity calls are given as the source filed them. The call rests on the fitted dose curve; in most records, active means well fitted activation curve with a large enough effect in the repeat runs; inconclusive means weak or mixed curves; inactive means flat fitted curve, though single readings scatter.

target: Androgen receptor (Homo sapiens) (UniProt P10275); assay: qHTS assay to identify small molecule agonists of the androgen receptor (AR) signaling pathway using the MDA cell line (AID 743040; further: nearly all actives have a fitted effect of over 20% in size); details: MDA-kb2 AR-luc cells, MMTV luciferase, 16 h; series mostly up to 70.3 µM
Source text: National Center for Advancing Translational Sciences [NCATS]
NIH Chemical Genomics Center [NCGC]
U.S. Environmental Protection Agency [EPA]
National Institutes of Environmental Health Sciences [NIEHS]
National Toxicology Program [NTP]
U.S. Food and Drug Administration [FDA]
Androgen receptor (AR), a nuclear hormone receptor, plays a critical role in AR-dependent prostate cancer and other androgen related diseases. Endocrine disrupting chemicals (EDCs) and their interactions with steroid hormone receptors like AR may cause disruption of normal endocrine function as well as interfere with metabolic homeostasis, reproduction, developmental and behavioral functions. To identify the compounds that activate AR signaling, MDA-kb2 AR-luc cell line (from ATCC, deposited by Wilson et al.) was used to screen the Tox21 10K compound library. MDA-kb2 AR-luc cell line is human breast carcinoma cell line that was stably transfected with a luciferase reporter gene under control of the MMTV promoter containing response elements for both androgen receptor (AR) and glucocorticoid receptor (GR).
Tox21 Assay Protocol Summary:
MDA-kb2 AR-luc cells were dispensed at 3,000 cells/5 uL/well of culture medium into white wall/solid-bottom 1536-well plates using a Multidrop Combi (ThermoFisher Scientific, Waltham, MA) dispenser. After the assay plates were incubated at 37C and 0% CO2 for 5 h, 23 nL of compounds dissolved in DMSO, positive controls or DMSO only was transferred to the assay plate by a Pintool station (Kalypsys, San Diego, CA). The plates were incubated at 37C and 0% CO2 for 16 h. Then 4 uL of ONE-Glo reagent (Promega, Madison, WI) was added to each plate using a Bioraptr Flying Reagent Dispenser (FRD) workstation (Beckman Coulter, Indianapolis, IN, USA) and luminescence was quantified on a ViewLux (PerkinElmer, Shelton, CT) plate reader after 30 min incubation at room temperature.

Sequence of Androgen receptor (Homo sapiens) (P10275 whole entry, looked up): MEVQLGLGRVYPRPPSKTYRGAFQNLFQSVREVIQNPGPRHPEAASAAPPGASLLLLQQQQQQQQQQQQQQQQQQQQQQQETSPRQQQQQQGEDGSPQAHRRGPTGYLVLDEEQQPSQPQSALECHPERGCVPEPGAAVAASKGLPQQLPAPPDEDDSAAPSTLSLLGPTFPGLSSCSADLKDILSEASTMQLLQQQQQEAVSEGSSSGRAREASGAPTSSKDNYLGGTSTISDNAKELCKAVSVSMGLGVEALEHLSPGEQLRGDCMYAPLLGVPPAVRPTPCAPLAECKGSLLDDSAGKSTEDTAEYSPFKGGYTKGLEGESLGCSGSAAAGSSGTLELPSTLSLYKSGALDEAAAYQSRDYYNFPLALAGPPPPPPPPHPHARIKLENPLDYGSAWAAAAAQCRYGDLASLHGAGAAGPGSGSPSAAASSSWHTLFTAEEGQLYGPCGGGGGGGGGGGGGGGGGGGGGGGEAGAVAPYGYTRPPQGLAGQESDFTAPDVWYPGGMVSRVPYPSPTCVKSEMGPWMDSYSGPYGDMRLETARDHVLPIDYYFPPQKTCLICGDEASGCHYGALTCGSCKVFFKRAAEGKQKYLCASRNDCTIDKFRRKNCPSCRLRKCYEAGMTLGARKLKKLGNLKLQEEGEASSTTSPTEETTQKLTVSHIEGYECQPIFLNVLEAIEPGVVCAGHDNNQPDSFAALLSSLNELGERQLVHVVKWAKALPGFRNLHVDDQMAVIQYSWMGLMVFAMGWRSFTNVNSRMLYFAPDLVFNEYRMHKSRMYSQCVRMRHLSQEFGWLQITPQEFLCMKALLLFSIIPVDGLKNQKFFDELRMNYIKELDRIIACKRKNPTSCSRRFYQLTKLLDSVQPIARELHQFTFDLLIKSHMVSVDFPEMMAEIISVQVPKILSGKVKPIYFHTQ

For `CN(C)Cc1ccccc1O`, which outcome is on record?
Its outcome is “inactive”.

`CCOc1ccc2ccccc2c1C(=O)N[C@@H]1C(=O)N2[C@@H]1SC(C)(C)[C@@H]2C(=O)O` was tested. Which outcome did it give?
Its outcome is “inactive”.

For `OC[C@H]1O[C@H](O[C@H]2O[C@H](CO)[C@@H](O)[C@H](O)[C@H]2O)[C@H](O)[C@@H](O)[C@@H]1O`, which outcome is on record?
Its outcome is “inactive”.

`Cc1c2ccccc2c(C)c2c1ccc1ccccc12` was tested. Which outcome did it give?
Its outcome is “inactive”.

How did the outcome turn out when `C=CC(=O)OCCOC(=O)C=C` was run?
The outcome was “inactive”.

`C=CC(=O)Nc1cc2c(Nc3ccc(F)c(Cl)c3)ncnc2cc1OCCCN1CCOCC1` was tested. Which outcome did it give?
The outcome was “inactive”.

For `Nc1cc(Cl)c(O)c(Cl)c1`, which outcome is on record?
Its outcome is “inactive”.

How did the outcome turn out when `COC(=O)Nc1nc2ccc(C(=O)c3ccccc3)cc2[nH]1` was run?
Its outcome is “inactive”.

How did the outcome turn out when `CC(C)=CCC1=C(O)c2ccccc2C(=O)C1=O` was run?
The outcome was “inactive”.

`CN(C)c1ccc(C(=C2C=CC(=[N+](C)C)C=C2)c2ccc(N(C)C)cc2)cc1` was tested. Which outcome did it give?
Its outcome is “inactive”.

How did the outcome turn out when `NC(=O)c1cccc([N+](=O)[O-])c1` was run?
Its outcome is “inactive”.

Which outcome does the source give for `CN1CCN2c3ccccc3Cc3ccccc3C2C1` (stereo not given) here?
Its outcome is “inactive”.

For `O=C(/C=C/c1ccccc1)OC/C=C/c1ccccc1`, which outcome is on record?
Its outcome is “inactive”.

For `CC(=O)OCC=C(C)C`, which outcome is on record?
Its outcome is “inactive”.

For `CC(C)OC(=O)C(O)(CC(=O)O)CC(=O)O`, which outcome is on record?
The outcome was “inactive”.

For `Oc1c(I)cc(Cl)c2cccnc12`, which outcome is on record?
The outcome was “inactive”.

`COc1c(C)c2c(c(O)c1C/C=C(\C)CCC(=O)OCCN1CCOCC1)C(=O)OC2` was tested. Which outcome did it give?
Its outcome is “inactive”.

`COC1=C(OC)C(=O)C(CCCCCCCCCCO)=C(C)C1=O` was tested. Which outcome did it give?
The outcome was “inactive”.

Which outcome does the source give for `CCCCCCCCCCOC(=O)c1ccccc1C(=O)OCCCCCCCC` here?
Its outcome is “inactive”.

`NC(=S)NC(N)=S` was tested. Which outcome did it give?
Its outcome is “inactive”.

For `CC(C)(C)NSc1nc2ccccc2s1`, which outcome is on record?
The outcome was “inactive”.

For `Cc1cc(=O)oc2cc(O)cc(O)c12`, which outcome is on record?
The outcome was “inactive”.

Which outcome does the source give for `CCN1C(=O)c2ccccc2C1Nc1ccc(OCCN2CCCCC2)cc1` (stereo not given) here?
The outcome was “inactive”.

For `CCCCCCOC(=O)C(C)CC` (stereo not given), which outcome is on record?
The outcome was “inactive”.

With `CC(=O)c1ccc(C(C)=O)cc1` as the molecule, how does the outcome read?
The outcome was “inactive”.

With `FC(F)(F)c1cccc(Cl)c1` as the molecule, how does the outcome read?
The outcome was “inactive”.

`COc1ccc2cc1Oc1ccc(cc1)C[C@H]1c3c(cc4c(c3Oc3cc5c(cc3OC)CCN(C)[C@@H]5C2)OCO4)CCN1C` was tested. Which outcome did it give?
Its outcome is “inactive”.

`CC(CO)Oc1ccccc1` (stereo not given) was tested. Which outcome did it give?
Its outcome is “inactive”.

Which outcome does the source give for `Clc1sc(Cl)c(Cl)c1Cl` here?
The outcome was “inactive”.

How did the outcome turn out when `CCOC(=O)Cn1cccc1-c1nc(-c2ccc(OC)cc2)c(-c2ccc(OC)cc2)s1` was run?
Its outcome is “inactive”.

How did the outcome turn out when `Cc1ccc(C)cc1` was run?
Its outcome is “inactive”.

With `CCCCC(CC)CN1CN(CC(CC)CCCC)CC(C)(N)C1` (stereo not given) as the molecule, how does the outcome read?
Its outcome is “inactive”.

`O=C(O)Cc1ccccc1Nc1c(Cl)cccc1Cl` was tested. Which outcome did it give?
The outcome was “inactive”.

How did the outcome turn out when `CC1(C)[C@@H](O)CC[C@]2(C)[C@H]3C(=O)C=C4[C@@H]5C[C@@](C)(C(=O)O)CC[C@]5(C)CC[C@@]4(C)[C@]3(C)CC[C@@H]12` was run?
Its outcome is “inactive”.

For `CC(C)Cn1cnc2c(N)nc3ccccc3c21`, which outcome is on record?
The outcome was “inactive”.

Which outcome does the source give for `O=S(=O)(O)c1ccc(Nc2nc(Nc3ccc(/C=C/c4ccc(Nc5nc(Nc6ccc(S(=O)(=O)O)cc6)nc(N(CCO)CCO)n5)cc4S(=O)(=O)O)c(S(=O)(=O)O)c3)nc(N(CCO)CCO)n2)cc1` here?
Its outcome is “inactive”.

Which outcome does the source give for `ClCCl` here?
The outcome was “inactive”.

With `Cc1cc(C)c(/C=C2\C(=O)Nc3ccccc32)[nH]1` as the molecule, how does the outcome read?
The outcome was “inactive”.

Which outcome does the source give for `Nc1ccc(C(=O)O)c(O)c1` here?
Its outcome is “inactive”.

How did the outcome turn out when `CCN(CC)c1ccc2c(-c3ccc(S(=O)(=O)O)cc3S(=O)(=O)[O-])c3ccc(=[N+](CC)CC)cc-3oc2c1` was run?
The outcome was “inactive”.
